Source: PubChem (National Center for Advancing Translational Sciences (NCATS))
12-LOX inh = inhibitors of human 12S-lipoxygenase ALOX12; purified 12hLO, xylenol orange hydroperoxide absorbance; Potency, µM (series often up to 108 µM), for the others: at the highest dose activity change, negative = inhibition, most hits filed as inhibitors; hit rate 1.1% among 580,000; AID 1671190; also: % is scaled to controls: 0 for no effect and ±100 for the full control effect
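Purified human 12hLO (150 nM final) in 25 mM Hepes, 0.01% Triton X-100, pH 7.0 was preincubated 15 min at room temperature with compound. Then 40 uM arachidonic acid was added, 30 min. Hydroperoxide was read by Fe-XO absorbance ratio 573/405 nm.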
BAZ2B block = inhibitors of human BAZ2B bromodomain; AlphaScreen BAZ2B-H3K14Ac peptide displacement; AID 504333; Potency, µM (series often up to 114 µM), without a hit: at the highest dose activity change, negative = inhibition, usual class: inhibitors; hit rate 4.4% among 360,000; also: % is scaled to controls: 0 for no effect and ±100 for the full control effect; nearly all actives have a fitted effect of over 60% in size
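Compounds, titrated to a top concentration of 110 uM, were incubated 30 min at room temperature with preformed BAZ2B/acetyl-K14 H3 peptide complex (50 nM each). Proximity signal was measured by AlphaScreen after 20 min with beads.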
PLK1 PBD inh = PLK1 (human) polo-box domain binding inhibition; P53350; Plk1 PBD binding of FITC phosphopeptide, fluorescence polarization; Potency, µM, for inactives: max response, negative = inhibition, most hits filed as inhibitors; hit rate 2.8% among 360,000; also: series mostly up to about 57 µM; % is scaled to controls: 0 for no effect and ±100 for the full control effect; nearly all actives have a fitted effect of over 65% in size
G9a inh = inhibitors of human histone lysine methyltransferase G9a; G9a H3K9 monomethylation, AlphaScreen, 2 h; hit rate 8.8% among 350,000; Q96KQ7; Potency, µM (doses to about 102 µM), for inactives: top-dose activity, negative = inhibition, hits mostly inhibitors; AID 504332; also: % is scaled to controls: 0 for no effect and ±100 for the full control effect; nearly all actives have a fitted effect of over 75% in size
Target sequence (Q96KQ7 913-1193 limits assumed): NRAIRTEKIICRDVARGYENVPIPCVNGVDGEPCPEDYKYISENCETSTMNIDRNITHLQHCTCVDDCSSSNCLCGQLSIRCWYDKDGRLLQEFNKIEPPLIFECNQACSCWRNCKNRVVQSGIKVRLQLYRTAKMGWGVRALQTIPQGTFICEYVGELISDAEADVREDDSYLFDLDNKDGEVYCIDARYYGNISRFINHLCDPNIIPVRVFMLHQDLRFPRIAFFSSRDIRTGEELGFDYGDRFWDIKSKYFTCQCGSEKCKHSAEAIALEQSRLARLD
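Enzyme 20 nM + cpd, 15 min RT; add b-H3K9 pep 500 nM / SAM 20 uM; 2 h RT; anti-H3K9me1 Ab 0.5 ug/mL + SA donor / anti-rabbit acceptor beads 20 ug/mL each, 10 min; AlphaScreen read.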
JMJD2A Tudor inh = blocks the human JMJD2A Tudor domain; O75164; AlphaScreen JMJD2A-Tudor / H3K4me3 peptide binding; Potency, µM (doses to about 114 µM), for inactives: top-dose activity change, negative = inhibition, most hits filed as inhibitors; hit rate 4.4% among 390,000; AID 504339; also: % is scaled to controls: 0 for no effect and ±100 for the full control effect; nearly all actives have a fitted effect of over 50% in size
HP1b binding inh = inhibitors of HP1-beta chromodomain binding to methylated histone tails. P83916. AlphaScreen HP1-beta / biotin-H3K9me3 peptide binding. Potency, µM (titrated, usually from 114 µM), inactives show at the top dose activity change, negative = inhibition, hits mostly inhibitors. hit rate 0.56% among 390,000. AID 540317; also: nearly all actives have a fitted effect of over 70% in size
Target sequence (P83916 whole entry, looked up): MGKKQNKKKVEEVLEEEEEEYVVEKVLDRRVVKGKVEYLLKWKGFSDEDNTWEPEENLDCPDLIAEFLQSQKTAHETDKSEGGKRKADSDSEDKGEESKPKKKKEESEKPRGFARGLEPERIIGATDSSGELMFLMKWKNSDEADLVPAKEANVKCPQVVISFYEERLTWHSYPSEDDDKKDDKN
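AlphaScreen: HP1-beta (50 nM) preformed 30 min with biotin-H3(1-18)K9me3 peptide (50 nM) in PBS pH 7.4, 0.01% Tween-20. Compound added for 30 min at RT, then streptavidin donor/nickel chelate acceptor beads (10 ug/mL) for 30 min.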
* marks the source's active call; other numbers are inactive results; u = inconclusive; x = not tested or not shown; ! = not active in a repeat; [ ] = another dose, or the depositor's remark. Shown are actives, neighbours in structure and some others; about 9% of the full set was active somewhere. Calls follow the shape of the dose curve; as a rule, active = well fitted curve in the direction sought with a large enough effect; inconclusive = small, poorly fitted or top-dose-only effect, or another doubt; inactive = no such curve, though single readings can be large; an effect the other way counts as inactive or inconclusive. Potency is read from the fitted curve at half-maximal effect.

SMILES	12-LOX inh	BAZ2B block	PLK1 PBD inh	G9a inh	JMJD2A Tudor inh	HP1b binding inh
O=C(COC(=O)c1cc2c(s1)CCC2)Nc1ccc(F)cc1	u	50µM*	-27%	u	14µM*	40µM*
Cc1ccc(Cn2c(C(C)Nc3nc(-c4ccc(Cl)cc4)cs3)nc3cc(C(=O)NCCCO)ccc32)cc1 (configuration not stated)	u	x	-9%	x	79µM*	6%
CC(=O)c1c(C(C)=O)c(C)n(NC(=O)c2ccccc2O)c1C	25%	-2%	-1%	u	-23%	1%
Cc1nc2ccccn2c1-c1csc(Nc2cccc(C(=O)O)c2)n1	-19%	-10%	-4%	45µM*	-20%	11%
CC(NCC(O)COCCC12CC3CC(CC(C3)C1)C2)c1ccccc1 (configuration not stated)	u	-7%	30µM*	x	u	38%
COc1ccc(S(=O)(=O)Nc2c(C(=O)O)[nH]c3ccccc23)cc1OC	u	u	-28%	13µM*	u	-14%
O=C(CNC(=O)C1CCCCC1)Nc1cc(Cl)ccc1Cl	u	2%	-11%	1%[59 µM]	-12%	24%
COc1ccc(C(=O)N2CCn3c(nn(-c4ccc(C)cc4)c3=O)C2)cc1	18%	x	x	x	x	x
Cc1ccc(-c2cc(C(=O)OCC(=O)N(C)C3CCS(=O)(=O)C3)c3ccccc3n2)c(C)c1 (configuration not stated)	-10%	-26%	-5%	-36%	-26%	18%
CCCCCCCCS(=O)CCC(=O)O (configuration not stated)	25µM*	-9%	-18%	22µM*	1%	39%
S=C(Nc1ccc(Oc2ccc(NC(=S)NC3CCCCC3)cc2)cc1)NC1CCCCC1	11µM*	-25%	-12%	12%[59 µM]	-3%	-7%
Cc1nc(N2CCC(NCCCc3ccncc3)CC2)c2ccsc2n1	22%	x	x	x	x	x
COc1ccc(OC)c(/C=C/C(=O)Nc2ccc(C(=O)OCCC(C)C)cc2)c1	u	31%	x	91%[59 µM]	26%	73%
c1cncc(-c2csc(NCc3ccco3)n2)c1	0%	-38%	-13%	13%[12.7 µM]	u	0%
CN(C)S(=O)(=O)c1cccc(NC(=O)COC(=O)/C=C/c2ccco2)c1	-18%	u	30µM*	u	u	u
O=C(C1CCC1)N1CCC(Oc2ccccc2)C1 (configuration not stated)	10%	x	x	x	x	x
O=C(NCCCN1CCOCC1)c1onc(CSc2ccccc2)c1C(=O)NCCCN1CCOCC1	-5%	x	-11%	x	-20%	9%
COc1ccc(N2Cc3cccc(C(=O)O)c3C2=O)cc1	x	20µM*	u	32µM*	45µM*!	u
CCOc1ccc(N2C(=O)CC(Sc3nnnn3-c3ccccc3)C2=O)cc1 (configuration not stated)	-2%	-23%	-1%	10µM*	5%	52%
O=C(COC(=O)c1ccc[nH]c1=O)c1ccc(Cl)s1	-12%	u	-8%	-1%[59 µM]	u	7%
COC(=O)c1ccc(CSc2ccc3nnc(-c4ccc(F)cc4)n3n2)o1	-4%	x	-15%	-12%	-19%	28%
Cc1c(Cl)cnc(NC(=O)COC(=O)CNC(=O)c2ccccc2)c1Cl	u	x	-23%	x	-27%	13%
Cc1noc2c(NCCN3CCOCC3)cc(-c3ccccc3)nc12	7%[176 µM]	x	x	x	x	x
Cc1cc(O)c2c(c1O)C(=O)C(O)=C(O)C2=O	28µM*	x	x	x	x	x
Nc1nonc1C(=O)N/N=C/c1cc(Br)ccc1O	u	7.9µM*	2%	u	18µM*	37%
SMILES	12-LOX inh	BAZ2B block	PLK1 PBD inh	G9a inh	JMJD2A Tudor inh	HP1b binding inh
CCCCn1c(N)c(N(CCOC)C(=O)C2CCN(C(=O)c3ccc(Cl)cc3)CC2)c(=O)[nH]c1=O	-16%	-6%	-3%	56µM*	-3%	35%
S=C(c1cn(CCOc2ccccc2)c2ccccc12)N1CCCC1	0%[57.4 µM]	-35%	u	35µM*	-27%	-9%
Cc1ccc(C)c(N2CCN(C(=O)c3ccc(Cn4c(=S)[nH]c5ccc(N6CCOCC6)cc5c4=O)cc3)CC2)c1	u	u	-2%	40µM*	-11%	31%
O=C(/C=C/c1cccs1)c1ccc(Br)cc1	137%	-30%	-16%	-4%	2%	32%
N#Cc1ccc(C(=O)N2CCC3(CC2)NC(=O)N(Cc2ccccc2)C3=O)cc1	-25%	x	x	x	x	x
CN(Cc1ccco1)c1ncnc2ccc(-c3ccccc3Cl)cc12	28µM*!	-30%	x	-36%[12.7 µM]	u	21%
Cc1ccc(S(=O)(=O)NN2C(=O)/C(=C\c3ccc(Cl)cc3)SC2=S)cc1	-26%	-27%	27µM*	-10%	-28%	-20%
C[C@H](NC(=O)c1nc[nH]c1C(=O)NCCCCCN)C(=O)OC(C)(C)C	-2%	50µM*	-1%	23%[2.33 µM]	56µM*	13%
O=C1CCCC(O)=C1N=Nc1cccc(C(=O)O)c1	u	x	-21%	28µM*	89µM*	-26%
Nc1ccccc1N=Nc1ccccc1N	1%	3.2µM*	-8%	14µM*	2.8µM*	u
COC(=O)c1ccccc1NC(=S)NC(=O)c1ccc(C)cc1	35µM*	u	u	u	-18%	-9%
CC(=C/C(=O)O)/C=C/c1ccc(Cl)o1	u	50µM*	u	11µM*	-8%[11.4 µM]	71µM*
Cc1ccc(-c2cnc3c(c2)C(=O)N([C@H](C)CO)C[C@@H](C)[C@@H](CN(C)C(=O)Cc2ccccc2)O3)cc1	u	x	-29%	x	x	x
O=[N+]([O-])c1ccc(O)c(NC(=S)Nc2ccccc2)c1	-22%	-38%	27µM*	4.5µM*	u	u
